Data taken from PubChem BioAssay AID504697 (The Scripps Research Institute Molecular Screening Center, 2011).
Unmarked numbers belong to inactive results. The source made the active and inactive calls.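 Rule for the calls: active = EC50 at or below 10 µM; inactive = EC50 above 10 µM.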

Test: compound autofluorescence in calcium buffer – biochemical, fluorescence, no RTF in test wells, artefact control for cardiac thin filament activator project, dose response (AID 504697);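 note: emission near 535 nm under roughly 485 nm excitation as for IANBD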
Details: compound-only fluorescence in RTF assay buffer with Ca2+ (no RTF in test wells), artifact counterscreen

SMILES | EC50
Nc1ccc2nc3c(=O)[nH]c(=S)[nH]c3nc2c1 | 2.93 µM (active)
COC(=O)C1=C(C)NC(=O)/C1=C\N(C)C | > 71.5 µM
CCCNC(=O)Cn1c(=O)/c(=C\c2ccc(-c3ccc([N+](=O)[O-])cc3)o2)s/c1=C\C(=O)C(C)(C)C | 0.335 µM (active)
O=C(CSC1=NS(=O)(=O)c2ccccc2N1)N1CCCCC1 | > 71.5 µM
CC(C)CNC(=S)NC(=O)c1ccccc1Cl | > 71.4 µM
CC(=O)/C(C=Nc1noc(C)c1Br)=C(\C)O | > 71.6 µM
Cc1cc(/C=C2/C(=O)N(C)C(=S)N2C)ccc1N1CCCC1 | 28.8 µM
COC(=O)c1sc(N2C(=O)C(O)=C(C(=O)c3ccc(C)o3)C2c2ccc(F)cc2)nc1C (stereo unspecified) | > 71.4 µM
N=c1n(Cc2ccccc2)c2ccccc2n1CC(O)c1ccco1 (stereo unspecified) | > 71.5 µM
COc1ccc(OC)c(/C=C2\N=C(c3ccccc3)OC2=O)c1 | 1.71 µM (active)
CN(N=Nc1ccc([N+](=O)[O-])cc1)c1ccccc1 | 8.06 µM (active)
CN(C)c1ccc(N=Cc2nc(-c3ccccc3)oc2O)cc1 | 6.84 µM (active)
CN1CCS/C1=C/C=C1\SC(=S)N(CC(=O)O)C1=O | 2.28 µM (active)
COC(=O)c1ccc(S(=O)(=O)N2CCC(O)CC2)n1C | > 71.4 µM
O=[n+]1c2c(n([O-])c3cc(F)c(N4CCCC4)cc31)CCC2 | 9.61 µM (active)
CC(=O)N1CCc2c(sc(NC(=O)C3CCCN3S(=O)(=O)c3cccs3)c2C(N)=O)C1 (stereo unspecified) | 42.6 µM
CC(/C=N/Nc1ccc2nncn2n1)=C\c1ccccc1 | > 71.5 µM
Cc1cc(/C=C2\SC(=S)N(Cc3ccco3)C2=O)c(C)n1-c1cccnc1 | 12 µM

SMILES | EC50
COCCn1c(=O)c2ccccc2c2ccccc2c1=O | > 71.5 µM
Cc1ccc(/C=C2/SC(=O)NC2=S)o1 | > 23.8 µM
N=c1c2c(ncn1Cc1ccco1)Oc1cc(O)ccc1C2c1ccccc1 (stereo unspecified) | > 71.4 µM
Cc1ccccc1-n1nnnc1SCC(C)C | > 71.5 µM
CC(C)Sc1nc2ccc(Br)cc2[nH]1 | > 71.4 µM
COc1ccc(CCNC(=O)COC(=O)c2cc(=O)[nH]c3ccccc23)cc1 | > 71.5 µM
N#C/C(=C\c1ccc(-c2ccc(F)cc2)o1)C(=O)Nc1nc(-c2cccs2)cs1 | > 71.5 µM
CCC(C(=O)O)N1C(=O)/C(=C/c2cccn2C)SC1=S (stereo unspecified) | 35.3 µM
O=c1[nH][nH]c(C(F)(F)F)c1C=Nc1cccc(Cl)c1 | > 71.5 µM
COc1ccc(N=C2NC(=O)S/C2=C\c2ccc(N(C)C)cc2)cc1 | 5.67 µM (active)
O=C(NC1CCCCC1)c1cccc2c1C(=O)c1ccc(N3CCCC3)cc1S2(=O)=O | > 23.8 µM
O=C(O)c1cc(NCc2ccc(F)cc2)ccc1N1CCOCC1 | > 71.5 µM
O=C(NCc1ccc(Cl)cc1)C1CCN(c2cnccn2)CC1 | > 71.4 µM
O=C(Nc1ccccc1)NC1CS(=O)(=O)CC1O (stereo unspecified) | > 71.5 µM
O=C(O)CCC(=O)Nc1cc(C(F)(F)F)cc(C(F)(F)F)c1 | > 71.4 µM
CCCN1CCc2c(sc(NC(=S)NC(=O)c3ccccc3)c2C#N)C1 | > 71.5 µM
S=c1[nH]nc(-c2ccc(Cl)cc2)n1-c1ccc2c(c1)OCCO2 | > 71.5 µM
O=C(CSc1nc2ncc(Br)cc2[nH]1)c1cccc([N+](=O)[O-])c1 | > 71.5 µM
